Drawing on PubChem BioAssay AID540267 (National Center for Advancing Translational Sciences (NCATS), 2011), this text covers activity change for 83 compounds.

Structures are written as SMILES. In all, about 340,000 compounds went through this assay and about 530 (0.16%) were called active. Not shown: some 2% with an inconclusive outcome. Many of the other results were omitted from the sample, so actives are more common in it than they were. Unmarked numbers belong to inactive results. Cut-off read from the data, not from the text of the source: active = activity change below about -80%; inconclusive = between about -30% and that limit; inactive = weaker than that.
% is set by controls: 0 for no effect and ±100 for the full control effect.

This assay in a line: Small Molecules that selectively kill Giardia lamblia: qHTS.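 Note: parasites exposed to compound for two days anaerobically before the ATP read.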 The note with it: Giardia lamblia trophozoite viability; at 7.66 µM; stronger effect = lower value. A digest of the protocol:
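Compounds were tested on trophozoites seeded at 100 cells/well and held 48 hrs at 37 deg C anaerobically. An ATP-based luminescent kit measured the remaining live cells.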
Consider `Cc1nn(C(C)CC(=O)O)c(C)c1C` (stereo not drawn), for which the activity change is 7.78%. For the compound `O=c1c([N+](=O)[O-])cccn1Cc1ccc(F)cc1Cl`, the activity change is -94.3% (active).

As to `Cc1ccc2ccc3c(c2n1)NS(=O)(=O)c1ccccc1-3`, the activity change was -5.37%.

Take `C=CCSc1nnc(N2C(=O)C(O)=C(C(=O)c3ccco3)C2c2ccc(F)cc2)s1` (stereo not drawn): the activity change is -13.6%. With `C=CCNC(=O)c1ccc2nc(-c3ccco3)c(-c3ccco3)nc2c1`, the activity change is -26.3%. The value for `C=C1CCN(Cc2ccc(OC)cc2)S(=O)(=O)c2ccccc21` was 23.9%. Regarding `COc1ccc(-n2cnc3cc(NCc4ccco4)ccc32)cc1`, the activity change was -16.4%. To `CC1(C)OC(=O)N2CCc3ccccc3C21C` (stereo not drawn) belongs -12.9%. For `COc1ccc2c(C)cc(SCC(=O)NCC3CCCO3)nc2c1` (stereo not drawn), the activity change was -1.83%.

Regarding `O=C(c1cccc(F)c1)N1CCN(c2ccc([N+](=O)[O-])c3cccnc23)CC1`, the activity change was -82.8% (active).

For `CC(=O)Nc1ccc(S(=O)(=O)N2N=NC3C2C2CC4C3(CN(C(=O)OC(C)(C)C)S4(=O)=O)O2)cc1` (stereo not drawn), the activity change is -7.9%. To `CCN(CC)C(=O)COc1coc(CN2CCN(Cc3ccccc3)CC2)cc1=O` belongs -13.6%; to `Oc1ccc(Br)cc1C1C=C(c2ccc3c(c2)OCO3)NC(c2ccc(Cl)cc2)N1` (stereo not drawn), -6.54%; to `COc1ccc(S(=O)(=O)Nc2cccc3cccnc23)c(N)c1`, -6.45%. To `N#Cc1c(N)nc2c(c1N)CC(C(F)(F)F)O2` (stereo not drawn) belongs -7.55%. The value for `O=C(ON=C1CCN(S(=O)(=O)c2ccccc2)CC1)c1ccc(Cl)cc1` was -18%; that for `COC(=O)N/N=C/c1c[n+]([O-])c2ccccc2[n+]1[O-]` was -80.1% (active); that for `COc1ccc(CN2CCC(=O)c3ccccc3S2(=O)=O)cc1` was -21.5%. As for `CC(C)C(C)NC(=O)COc1nc2ccccc2nc1N(C)C1CCCCC1` (stereo not drawn), the activity change was 0.279%. The value for `c1ccc2cc3c(NCCN4CCOCC4)ccnc3cc2c1` was -97.2% (active); that for `Cc1ccc(Nc2c(-c3ccc(C)s3)nc3ccccn23)cc1` was 1.31%.

As to `CC(C)Cn1c(N)c(C(=O)COC(=O)C2CCCN2C(=O)c2cccs2)c(=O)n(C)c1=O` (stereo not drawn), the activity change is 20.2%. To `O=[N+]([O-])c1ccc(S(=O)(=O)N2CCN(c3nc(-c4ccccc4)nc4ccccc34)CC2)cc1` belongs -1.14%; to `COc1ccc(S(=O)(=O)N2CCC(C(=O)OCC(=O)c3ccccc3)CC2)cc1[N+](=O)[O-]`, -0.271%. To `CC(C)(C)c1cc(C(=O)N/N=C/c2ccc([N+](=O)[O-])s2)n[nH]1` belongs -93% (active); to `Cc1ncc([N+](=O)[O-])n1CCOC(=O)c1ccc(Br)cc1`, -80.4% (active). Regarding `COc1ccc(-c2nc(=N)sn2-c2ccccc2)cc1`, the activity change is 5%. To `Cc1noc(C)c1NC(=O)Nc1cccc2c1O[C@H](CN(C)C(=O)Nc1ccccc1)[C@@H](C)CN([C@H](C)CO)C2=O` belongs 8.07%; to `COC(=O)C1=C(C)N(C)C(=S)NC1c1ccccc1` (stereo not drawn), -6.21%; to `COc1cc2c(cc1OC)C(/C=C/c1ccco1)=NCC2`, -3.82%. The value for `CC1(C)c2[nH]c3ccccc3c2C[C@H]2C(=O)N(N)CC(=O)N21` was -11.4%; that for `CCOc1ccc(C(=O)NC(C(=O)NCc2ccccn2)C(C)C)cc1` (stereo not drawn) was -4.15%; that for `COC(=O)C1=C(C)N(C)C(=O)NC1c1ccc([N+](=O)[O-])o1` (stereo not drawn) was -87.4% (active). Take `COC(=O)CSc1nnc(NC(=O)CCc2ccccc2)s1`: the activity change was -28.2%.

As to `Cc1ccc(N2C(=O)C3C(c4ccccc4)(C2=O)C3(c2ccccc2)c2ccccc2)cc1` (stereo not drawn), the activity change was 6.33%.

With `CN(C(=O)c1cc2c(=O)n3ccccc3nc2s1)C1CCCCC1`, the activity change is 9.98%. The value for `COc1ccc(-c2ccc(OC)c(C3C4C=CCC(C)C4C(=O)N3Cc3ccccc3)c2)cc1C` (stereo not drawn) was 12.9%; that for `O=C(c1ccc2nc(N3CCOCC3)sc2c1)N1CCN(c2ccc(Cl)cc2)CC1` was -10.4%; that for `COc1ccc(Br)cc1C1C2C=CCC(C)C2C(=O)N1Cc1ccccc1` (stereo not drawn) was 20%.

Turning to `CCCCN(C1CCS(=O)(=O)C1)S(=O)(=O)c1ccc(C(C)C)cc1` (stereo not drawn), the activity change was -8.89%. The value for `CCN(CC)c1nc(C#N)nc(OC)n1` was -9.05%; that for `O=C(NNC(=O)c1ccccc1[N+](=O)[O-])Nc1ccccc1C(F)(F)F` was -21.9%; that for `CC(C)=CCN1CCN(CCCc2ccccc2)CC1CCO` (stereo not drawn) was 23.8%. To `CCc1ccc(OCCCn2c(CCCNC(=O)C3CCCCC3)nc3ccccc32)cc1` belongs -7.56%; to `c1ccc(-n2ncc(-c3nn[nH]n3)n2)cc1`, -10.6%; to `c1ccc(-c2ccc(OCCN3CCOCC3)cc2)cc1`, 19.5%. The value for `CN1C(=O)c2ccc(C(=O)Nc3ccc(Br)cn3)cc2C1=O` was 6.68%. Consider `COc1ccc(C2NC(=O)N(C)C(C)=C2[N+](=O)[O-])cc1` (stereo not drawn), for which the activity change is 22.3%. To `Cc1c(C=O)c2ccccc2n1CC(=O)O` belongs 21.1%; to `CNN/C(N=Cc1ccc([N+](=O)[O-])s1)=N\S(=O)(=O)c1cc(C)c(Cl)cc1SCc1ccccc1`, -85.8% (active). The value for `CCOC(=O)c1cc(OC(=O)c2ccccc2Cl)n(-c2ccccc2)n1` was 20.6%; that for `CN(CCO)c1ccc(/C=N/Nc2nncc3ccccc23)cc1` was -87.9% (active). To `CC(C)C(=O)N1c2ccccc2NC2=C(C(=O)CCC2)C1c1ccc(N(C)C)cc1` (stereo not drawn) belongs 1.62%; to `NC(CSC1(c2ccccc2)c2ccccc2-c2ccccc21)C(=O)O` (stereo not drawn), -0.132%. `O=C(CN1C(=O)NC2(CCCCCC2)C1=O)NCc1cccs1`: the activity change was -9.8%. To `Cc1ccc(-c2nnc3ccc(SCC(N)=O)nn23)cc1` belongs 5.27%; to `O=C(NCc1ccccn1)[C@]1(C(F)(F)F)C[C@H](CCc2ccccc2)CCCO1`, -0.242%. For `O=C1c2ccccc2C(=O)N1c1ccc(S(=O)(=O)N2CCOCC2)c2ccccc12`, the activity change is -26.6%. To `C=CCn1c(CCNC(=O)c2ccccc2F)nnc1SCC(=O)Nc1ccc(OC)cc1` belongs 1.96%; to `Cc1ccc(S(=O)(=O)N2CCN(c3nc(-n4cnc5ccccc54)nc4ccccc34)CC2)cc1`, 11.1%; to `Brc1nc2ncnc(NCc3ccco3)c2[nH]1`, -4.89%. To `COc1cccc(/C=N\Nc2nncc(-c3ccccc3)n2)c1` belongs 5.7%. The value for `c1ccc(Cn2nnc3c(N4CCCCC4)ncnc32)cc1` was 6.21%; that for `Cc1nnc(SC(C(=O)Nc2cc(Cl)cc(Cl)c2)c2ccccc2)[nH]c1=O` (stereo not drawn) was 24.1%.

For `CCN(CC)S(=O)(=O)c1ccc(N2CCCC2)c(NC(=O)c2ccc([N+](=O)[O-])o2)c1`, the activity change is -96.4% (active). To `Oc1ccc(Cl)cc1C1C=C(c2ccc3c(c2)OCO3)NC(c2ccc(F)c(Br)c2)N1` (stereo not drawn) belongs -24.8%; to `Cc1ccc(CNC(=O)C2(C(F)(F)F)C/C(=C\CCO)CCCO2)o1` (stereo not drawn), -14.6%; to `CC(C)c1cc(C(=O)N/N=C/C(Br)=C/c2ccccc2)n[nH]1`, 15.8%. The value for `COc1cc2nc(CN(C)Cc3ccc(F)cc3)[nH]c(=O)c2cc1OC` was 1.83%; that for `Cc1ccccc1NCC(=O)N/N=C\c1ccc([N+](=O)[O-])s1` was -89.1% (active). The value for `COc1ccc(C(CCN2CCOCC2)c2c(OC)cc(OC)c3c2OC(=O)CC3c2ccc(OC)cc2)cc1` (stereo not drawn) was 12.9%.

Consider `Cc1ccc(-c2nn(-c3ccccc3)cc2C(=O)NC2CCC(O)CC2)cc1` (stereo not drawn), for which the activity change was 4.06%.

Consider `Cc1cccc(NC(=O)c2ccc([N+](=O)[O-])o2)c1`, for which the activity change was -85.9% (active).

For the compound `COc1ccc(Cn2c(=O)[nH]c3cc(C(=O)N4CCN(C(=O)c5ccco5)CC4)ccc3c2=O)cc1`, the activity change is -2.35%.

On to `CN(c1ccccc1)S(=O)(=O)c1cccc(NC(=O)Cc2c(F)cccc2Cl)c1`, for which the activity change is 6.09%. For the compound `CCOc1ccc(S(=O)(=O)N2CCN=C2Cc2ccccc2)cc1C`, the activity change is -28.6%.

For the compound `O=C(Nc1ncc([N+](=O)[O-])s1)C1COc2ccccc2O1` (stereo not drawn), the activity change is -95.9% (active). Regarding `O=C(c1ccc2c(=O)n(Cc3ccco3)c(=S)[nH]c2c1)N1CCCC1`, the activity change is 4.07%. Consider `CC1C/C(=N/NC(=O)c2cccs2)CC(C)(C)C1` (stereo not drawn), for which the activity change was 4.93%. To `O=C(Cc1c(F)cccc1Cl)Nc1ncc([N+](=O)[O-])s1` belongs -90.9% (active); to `CCOc1nc(NCCN2CCOCC2)nc(Nc2ccc(C)cc2)n1`, 17.9%. To `COc1ccc(C2CC(O)(c3ccccc3)Oc3cc(C)cc(C)c32)cc1` (stereo not drawn) belongs -2.28%; to `CCCC1OC23CCCCC2C(C#N)(C#N)C1(C#N)C(=N)O3` (stereo not drawn), 1.74%.
